# Records with an inconclusive call do not appear. Values without a mark were called inactive. Calls of active or inactive are those of the source. The call rests on the fitted dose curve; in most records, active means well fitted curve in the direction sought with a large enough effect; inconclusive means small, poorly fitted or top-dose-only effect, or another doubt; inactive means no such curve, though single readings can be large; an effect the other way counts as inactive or inconclusive.
# Target: Aldehyde dehydrogenase, mitochondrial (Homo sapiens) (UniProt P05091)
# Assay: qHTS for Inhibitors of the Aldehyde Dehydrogenase Family (ALDH2) Primary screen (AID 2061308);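 further: plate controls were vehicle for no effect and reference inhibitor for full effect; nearly all actives have a fitted effect of over 55% in size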
# Settings: ALDH2 enzyme inhibition qHTS, 1536-well; series mostly up to 56 µM; activity change, negative = inhibition: at the top concentration
SMILES,"activity change, negative = inhibition",Potency
Cc1ccc(OCCn2c(CCNC(=O)c3ccco3)nc3ccccc32)cc1,0.872%,
Cc1cccc(-n2cnc3cc(C(=O)NC(C)(C)C)ccc32)c1,-9.94%,
CC1=C(C(=O)Nc2nnc(-c3ccccc3)s2)C(c2nn(C)cc2Cl)N=C(Nc2nc3ccccc3o2)N1 (stereo not given),0.441%,
Cc1nnc(-c2cnn(C)c2N)n1Cc1cncn1C,5.12%,
O=C(CN1C(=O)N/C(=C\c2cn(-c3cccc(C(=O)O)c3)cn2)C1=O)Nc1ccc(Cl)cc1,-8.97%,
COc1cccc(C2c3c(ncn(-c4ccccc4)c3=N)Oc3ccc4ccccc4c32)c1OC (stereo not given),6.78%,
O=C(Nc1cccnc1)c1cccs1,8.57%,
CC(Oc1ccc2[nH]nc(/C=C/c3cnn(CCO)c3)c2c1)c1c(Cl)cncc1Cl (stereo not given),5.61%,
Cc1cc(NS(=O)(=O)Cc2ccc(NC(=O)Cc3ccc(Cl)c(Cl)c3)cc2)no1,-23%,
COc1ccc(S(=O)(=O)N2CCN(S(=O)(=O)c3c(F)cccc3F)CC2)cc1,,inactive
O=C(Nc1ccc(Cl)c(Cl)c1)N1CCN(c2ccncc2)CC1,6.51%,
NC1(C(=O)NC(CCO)c2ccc(Cl)cc2)CCN(c2ncnc3[nH]ccc23)CC1 (stereo not given),7.76%,
O=C(OCC#CCSc1nnc(-c2cccc3ccccc23)o1)C1CCC1,-12.5%,
Cc1ccc(S(=O)(=O)Nc2cc(C(=O)Nc3nc(-c4ccccc4)cs3)ccn2)cc1,3.07%,
COc1cccc(C2c3c(ncn(-c4cccnc4)c3=N)Oc3ccc4ccccc4c32)c1 (stereo not given),1.79%,
COc1ccc(-c2nnc3n2N=C(c2ccc(OC)c(OC)c2)CS3)cc1,7.48%,
Cc1cc(C)n2ncc(C(=O)Nc3cccc(C(F)(F)F)c3)c2n1,7.62%,
FC(F)(F)c1ccccc1-c1nc(NCc2ccccc2)c2ccccc2n1,-25%,
FC(F)(F)c1ccccc1-c1nc(NCc2ccc(-c3ccc4ccccc4c3)cc2)c2ccccc2n1,2.26%,
N#CN1CCC(NS(=O)(=O)c2cccc(C(F)(F)F)c2)CC1,1.12%,

SMILES,"activity change, negative = inhibition",Potency
Cc1cc(C)nc(NC(=S)N2CCN(c3ccc(S(C)(=O)=O)cc3F)CC2)c1,-5.97%,
CN1C2CCC1CC(OC(=O)[C@H](CO)c1ccccc1)C2 (stereo not given in full),5.58%,
O=C(Nc1ncc(Cc2ccccc2)s1)c1ccc(-c2cccc([N+](=O)[O-])c2)o1,0.144%,
Cc1ccc(OCCn2c3c(c4ccccc42)CCN(C(=O)C2CCCCC2)C3)cc1,0.915%,
c1nc(NCc2ccoc2)c2cc(-c3ccc4c(c3)OCO4)ccc2n1,-3.84%,
CC(=O)O[C@@H]1CC(C)=C2[C@H]1[C@H](C)CC[C@H]2/C=C(\C)C(=O)O,-12.2%,
CCc1c(C)nc2cc(-c3ccc(OC)c(OC)c3)nn2c1N1CCCC1,-0.0212%,
Fc1cnc(-c2ccccc2C(F)F)nc1NCC1CCN(c2cnccn2)C1 (stereo not given),-6.05%,
C=C(C)C(=O)O[C@H]1C[C@@](C)(O)C2(O)CCC(C)(/C=C3/OC(=O)C(COC)=C31)O2 (stereo not given in full),2.73%,
Cc1cc(C)nc(NC(=S)N2CCN(Cc3c(F)cccc3Cl)CC2)c1,-8.27%,
N#CN1CCC(NC(=O)c2cccc(F)c2)CC1,9.83%,
Cc1ccc(OCCn2c(CCNC(=O)C3CCCCCC3)nc3ccccc32)cc1,-12.8%,
O=C(Nc1sc2c(c1-c1nc3ccccc3s1)CCNC2)C(F)F,-26.4%,
CCOc1ccc(NC(=O)Nc2ccc(-c3nc4ccccc4[nH]3)cc2)cc1,0.699%,
CCc1ccccc1-c1nc(NCc2ccc(-c3cccnc3)cc2)c2ccccc2n1,-12.1%,
COc1cc(O)c(C(CC(=O)N2CCCC(COc3ccc(F)cc3)C2)c2ccc3c(c2)OCO3)c(OC)c1 (stereo not given),-3.85% [at 114 µM],
COC(=O)c1cccc(-c2noc(-c3ccccc3F)n2)c1,3.66%,
O=C1CCc2cc(S(=O)(=O)Nc3cccc(C(F)(F)F)c3)ccc2N1,-19%,
O=C1CCCC2=C1C(c1[nH]ncc1Cl)NC(=NCc1ccoc1)N2 (stereo not given),2.23%,
Cc1cccc(-c2csc(N3CCC(C(N)=O)CC3)n2)c1,0.161%,

# Target: Retinaldehyde dehydrogenase 3 (Homo sapiens) (UniProt P47895)
# Assay: qHTS for Inhibitors of the Aldehyde Dehydrogenase Family (ALDH1A3) Primary screen (AID 2061315);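 further: plate controls were DMSO vehicle for no effect and reference inhibitor for full effect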
# Settings: ALDH inhibition qHTS; series mostly up to 56 µM; activity change, negative = inhibition: at the top concentration
SMILES,"activity change, negative = inhibition",Potency
Cc1ccc(OCCn2c(CCNC(=O)c3ccco3)nc3ccccc32)cc1,15.7%,
Cc1cccc(-n2cnc3cc(C(=O)NC(C)(C)C)ccc32)c1,1.87%,
CC1=C(C(=O)Nc2nnc(-c3ccccc3)s2)C(c2nn(C)cc2Cl)N=C(Nc2nc3ccccc3o2)N1 (stereo not given),2.19%,
Cc1nnc(-c2cnn(C)c2N)n1Cc1cncn1C,-7.51%,
O=C(CN1C(=O)N/C(=C\c2cn(-c3cccc(C(=O)O)c3)cn2)C1=O)Nc1ccc(Cl)cc1,16.9%,
COc1cccc(C2c3c(ncn(-c4ccccc4)c3=N)Oc3ccc4ccccc4c32)c1OC (stereo not given),-8.12%,
O=C(Nc1cccnc1)c1cccs1,-5.25%,
CC(Oc1ccc2[nH]nc(/C=C/c3cnn(CCO)c3)c2c1)c1c(Cl)cncc1Cl (stereo not given),12.4%,
Cc1cc(NS(=O)(=O)Cc2ccc(NC(=O)Cc3ccc(Cl)c(Cl)c3)cc2)no1,-2.43%,
COc1ccc(S(=O)(=O)N2CCN(S(=O)(=O)c3c(F)cccc3F)CC2)cc1,,inactive
O=C(Nc1ccc(Cl)c(Cl)c1)N1CCN(c2ccncc2)CC1,17.7%,
NC1(C(=O)NC(CCO)c2ccc(Cl)cc2)CCN(c2ncnc3[nH]ccc23)CC1 (stereo not given),10.4%,
O=C(OCC#CCSc1nnc(-c2cccc3ccccc23)o1)C1CCC1,12.6%,
Cc1ccc(S(=O)(=O)Nc2cc(C(=O)Nc3nc(-c4ccccc4)cs3)ccn2)cc1,8.68%,
COc1cccc(C2c3c(ncn(-c4cccnc4)c3=N)Oc3ccc4ccccc4c32)c1 (stereo not given),0.421%,
COc1ccc(-c2nnc3n2N=C(c2ccc(OC)c(OC)c2)CS3)cc1,6.73%,
Cc1cc(C)n2ncc(C(=O)Nc3cccc(C(F)(F)F)c3)c2n1,-1.12%,
FC(F)(F)c1ccccc1-c1nc(NCc2ccccc2)c2ccccc2n1,-6.51%,
FC(F)(F)c1ccccc1-c1nc(NCc2ccc(-c3ccc4ccccc4c3)cc2)c2ccccc2n1,-19.8%,
N#CN1CCC(NS(=O)(=O)c2cccc(C(F)(F)F)c2)CC1,-2.92%,

SMILES,"activity change, negative = inhibition",Potency
Cc1cc(C)nc(NC(=S)N2CCN(c3ccc(S(C)(=O)=O)cc3F)CC2)c1,3.9%,
CN1C2CCC1CC(OC(=O)[C@H](CO)c1ccccc1)C2 (stereo not given in full),0.907%,
O=C(Nc1ncc(Cc2ccccc2)s1)c1ccc(-c2cccc([N+](=O)[O-])c2)o1,15.1%,
Cc1ccc(OCCn2c3c(c4ccccc42)CCN(C(=O)C2CCCCC2)C3)cc1,6.91%,
c1nc(NCc2ccoc2)c2cc(-c3ccc4c(c3)OCO4)ccc2n1,-12.2%,
CC(=O)O[C@@H]1CC(C)=C2[C@H]1[C@H](C)CC[C@H]2/C=C(\C)C(=O)O,12.3%,
CCc1c(C)nc2cc(-c3ccc(OC)c(OC)c3)nn2c1N1CCCC1,-6.08%,
Fc1cnc(-c2ccccc2C(F)F)nc1NCC1CCN(c2cnccn2)C1 (stereo not given),-4.35%,
C=C(C)C(=O)O[C@H]1C[C@@](C)(O)C2(O)CCC(C)(/C=C3/OC(=O)C(COC)=C31)O2 (stereo not given in full),-9.43%,
Cc1cc(C)nc(NC(=S)N2CCN(Cc3c(F)cccc3Cl)CC2)c1,-8.18%,
N#CN1CCC(NC(=O)c2cccc(F)c2)CC1,-3.53%,
Cc1ccc(OCCn2c(CCNC(=O)C3CCCCCC3)nc3ccccc32)cc1,-4.2%,
O=C(Nc1sc2c(c1-c1nc3ccccc3s1)CCNC2)C(F)F,8.91%,
CCOc1ccc(NC(=O)Nc2ccc(-c3nc4ccccc4[nH]3)cc2)cc1,10.7%,
CCc1ccccc1-c1nc(NCc2ccc(-c3cccnc3)cc2)c2ccccc2n1,-20.2%,
COc1cc(O)c(C(CC(=O)N2CCCC(COc3ccc(F)cc3)C2)c2ccc3c(c2)OCO3)c(OC)c1 (stereo not given),20.5% [at 114 µM],
COC(=O)c1cccc(-c2noc(-c3ccccc3F)n2)c1,-1.54%,
O=C1CCc2cc(S(=O)(=O)Nc3cccc(C(F)(F)F)c3)ccc2N1,-4.44%,
O=C1CCCC2=C1C(c1[nH]ncc1Cl)NC(=NCc1ccoc1)N2 (stereo not given),1.61%,
Cc1cccc(-c2csc(N3CCC(C(N)=O)CC3)n2)c1,-0.986%,

# Reference: PubChem BioAssay (NCATS)
